Activity calls are given as the source filed them. How the source made its calls: active means hit-call score of the fitted dose curve at least 0.9, where 1 is the maximum; inactive means score below 0.9.
Assay: CCTE_Shafer_MEA_dev_per_network_spike_spike_percent: CCTE's Neural Network Formation Assay for Percent of Spikes in a Network Spike, Shafer Lab (AID 2284054)
Procedure: CCTE_Shafer_MEA_dev assay is conducted using Axion Biosystems 48 well microelectrode array (MEA) plates and Maestro recording system. Each well of the MEA plate contains a grid of 16 microelectrodes embedded in the culture surface. Electrically active cells, such as neurons, can be cultured over the electrodes, and electrical activity in these cells can be recorded extracellularly. The spontaneous firing of neurons is captured from each electrode on a microsecond timescale providing both temporally and spatially precise data. […] The CCTE_Shafer_MEA_dev assay uses primary cultures of rat cortical neurons. Recordings are made on days post-plating 5, 7, 9 and 12. As these cultures mature over time, neural networks develop functional activity and form cohesive networks in which electrical activity can be highly coordinated. CCTE_Shafer_MEA_dev_per_network_spike_spike_percent is 1 of 19 assay components of the CCTE_Shafer_MEA_dev assay. It measures the percent of spikes (action potential firings) in a network spike (temporally-clustered group of spikes across multiple electrodes) as the number of spikes that occur within a 0.05 s time window at the peak of a network spike divided by the total number of spikes during a recording in a microelectrode array (MEA) using Axion Biosystems Maestro 768 channel amplifier with the AxIS adaptive spike detector. To collapse across multiple recordings made on days post-plating 5, 7, 9 and 12, the trapezoidal area-under-the-curve of the component is calculated.Data from the assay component CCTE_Shafer_MEA_dev_per_network_spike_spike_percent was analyzed into 1 assay endpoint. This assay endpoint, CCTE_Shafer_MEA_dev_per_network_spike_spike_percent, was analyzed in the negative analysis fitting direction relative to DMSO as the negative control and baseline of activity. Using a type of functional reporter, gain or loss-of-signal activity can be used to understand electrical activity.
On the day prior to culture, each well was coated thoroughly with 150 uL of 0.05% polyethyleneimine (PEI, Sigma Cat P3143) in 50 mM HEPES (Sigma Cat H7523) at a pH of 8. The plate was incubated at 37C for one hour. PEI was rinsed out with 500 uL of sterile water three times. Plates were stored at 4C until the day of culture. This culture was plated at a seeding density of 1.5 x 10^5 cells/well on a 48-well MEA plate, prepared as described above. Cells were administered via a 25 uL media/laminin ([…]; Sigma Cat L2020-1MG) drop directly onto the microelectrode array, as adding the cells with the laminin results in better attachment than pre-coating with laminin. After 2 hours, an additional 475 uL of cortical media was added and the cells returned to the incubator. Exposure starts at day 0 of plating and is continued over twelve days of network development until the experiment is terminated. Cells are fed with fresh medium on DIV 5 and 9, following the recordings on those days. The entire volume of media in the well is exchanged and any vehicle or compound treatment is renewed. Complete details are found in OP-NHEERL/ISTD/SBB/TJS/2015-03-r0 (available on request, email shafer.tim@epa.gov). Measurement of the electrical activity is non-invasive, and recordings can be made from the same plate over multiple different days of the culture. In cortical neurons, this allows for the measurement of extracellular action potentials over the period during which networks form in the MEA plate.

Structure (SMILES)	outcome	AC50
O=S(=O)(O)CCC(F)(F)C(F)(F)C(F)(F)C(F)(F)F	inactive	–
FC(F)(F)C(F)(F)C(F)(F)C(F)(F)C(F)(F)C(F)(F)C(F)(F)CCI	inactive	–
OCC(F)(F)C(F)(F)C(F)(F)C(F)(F)C(F)(F)C(F)(F)CO	inactive	–
NC(=O)C(F)(F)C(F)(F)C(F)(F)C(F)F	inactive	–
OCC(O)CC(F)(F)C(F)(F)C(F)(F)C(F)(F)F (centres undefined)	inactive	–
CO[Si](C)(CCC(F)(F)C(F)(F)C(F)(F)C(F)(F)C(F)(F)C(F)(F)F)OC	inactive	–
C=CC(=O)OCC(F)(F)C(F)(F)C(F)(F)COC(=O)C=C	–	4.56 µM (active)
O=C(O)C(F)(F)C(F)(F)C(F)(F)OC(F)(F)F	inactive	–
OC(O)C(F)(F)C(F)(F)F	inactive	–
NC(=O)C(F)(F)C(F)(F)C(F)(F)F	inactive	–
NC(O)(C(F)(F)F)C(F)(F)F	inactive	–
O=S(=O)(O)CCC(F)(F)C(F)(F)C(F)(F)C(F)(F)C(F)(F)C(F)(F)C(F)(F)C(F)(F)F	inactive	–
CCN(CCO)S(=O)(=O)C(F)(F)C(F)(F)C(F)(F)C(F)(F)C(F)(F)C(F)(F)C(F)(F)C(F)(F)F	inactive	–
CNS(=O)(=O)C(F)(F)C(F)(F)C(F)(F)C(F)(F)C(F)(F)C(F)(F)C(F)(F)C(F)(F)F	inactive	–
C=CC(=O)OCCC(F)(F)C(F)(F)C(F)(F)C(F)(F)F	–	8.58 µM (active)
OCCCCC(F)(F)C(F)(F)C(F)(F)C(F)(F)F	inactive	–
NC(=O)C(F)(F)C(F)(F)C(F)(F)C(F)(F)C(N)=O	inactive	–
OCC(F)(F)C(F)(F)C(F)(F)CO	inactive	–
OCC(F)(F)C(F)(F)C(F)(F)C(F)(F)C(F)(F)C(F)(F)C(F)(F)C(F)(F)CO	inactive	–

From PubChem BioAssay (EPA / NIEHS)
